This is part of a sample that, as a whole, favours compounds with a hit. Of some 83,000 tested, about 20% had one in any assay.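 Growth was measured after 48 h exposure to one concentration of compound in 96-well plates. Values under 10 count as active.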 Activity calls are given as the source filed them.
Tested on: SN12C renal
Experiment: NCI-60 one-dose screen, 48 h (100 = growth as untreated, 0 = no growth, -100 = all killed)
Settings: 10 µM unless noted
Protocol: Growth inhibition of the SN12C human tumor cell line is measured as a screen for anti-cancer activity. Cells are grown in 96 well plates and exposed to the test compound for 48 hours. Compounds are tested at a single concentration, which is 10^-5 M for most compounds. The reported endpoint is percent growth (GI% or GIPRCNT), where numbers from 0 - 100% represent growth inhibition, and numbers from -100% - 0 represent cell death. For example, a value of 40 represents 60% growth inhibition. A value of 0 means no net growth occurred over the course of the experiment. A value of -40 indicates 40% of cells at the beginning of the experiment died by the end of the experiment. A value of -100 means all cells are dead at the end of the experiment.
NCI-60 Human Tumor Cell Lines Screen was performed using the standard one-dose NCI protocol, which is described in more detail at https://dtp.cancer.gov/discovery_development/nci-60/default.htm.
Compounds with GIPRCNT values below 10 were considered active. Activity score was based on GIPRCNT using the following formula: […]
Score is 0 for GIPRCNT values of 100 or above, 50 for GIPRCNT values of 0, and 100 for GIPRCNT values of -100.

Structure (SMILES)	growth
CCC1CC(O)c2c(O)c3c(c(O)c2C1O)C(=O)c1cccc(O)c1C3=O (stereo not given) (tested in a mixture with another compound)	0.851% (active)
CC(=O)O[C@@H]1CC[C@]2(C)[C@H]3CC[C@]4(C)C(=O)CC[C@H]4[C@@H]3C[C@@H]3SC(N)=N[C@@]32C1	77.3% (inactive)
CC(=O)OCc1cc[c]([Hg][Cl])o1	55.9% (inactive)
CCCCCCCC[N+](C)(CCCCCCCC)CCCCCCCC	-86.5% (active)
CC(=O)O[C@H]1CC[C@H]2[C@@H]3CC=C4c5nc(-c6ccccc6)sc5CC[C@]4(C)[C@H]3CC[C@]12C	85.5% (inactive)
Cn1cc(-c2csc(-c3cn(CCCCN4CCCCC4)c4ccccc34)n2)c2cccnc21	81.8% (inactive)
COc1ccc(C(=O)c2sc3nc4c(cc3c2N)N2CCC4CC2)cc1OC	93.4% (inactive)
COc1ccc(/C=C\c2cc(OC)c(OC)c(OC)c2)c(NS(=O)(=O)c2ccc(F)cc2)c1O	28.1% (inactive)
COC1OC(CO)C(O)C(O)[CH]1[Hg][O]C(C)=O (stereo not given)	88.5% (inactive)
Oc1c(CCl)cc(Cl)cc1CCl	122% (inactive)
CC1[C@H](C)OC(=O)CC(O)CC(O)CC(O)CCC(O)C(O)C[C@]2(O)CC(O)C(C(=O)O)C(CC(OC3O[C@H](C)[C@@H](O)[C@H](N)[C@@H]3O)/C=C/C=C/C=C/C=C/CC/C=C/C=C/[C@H](C)[C@H]1O)O2 (stereo not given in full)	98.5% (inactive)
CC(=O)Nc1ccc(NC(=O)c2ccc([As](O)O)cc2)cc1	93.9% (inactive)
COP(=O)(OC)C(O)c1ccc(Cl)cc1 (stereo not given)	108% (inactive)
O=C(N/N=C\c1ccc(N(CCCl)CCCl)cc1)c1cccc([N+](=O)[O-])c1	88.9% (inactive)
O=C1OCC2=C1C(c1ccccc1)c1cc3c(cc1N2)OCO3 (stereo not given)	21.5% (inactive)
O[C@H](CN1CC1)[C@@H](O)CN1CC1	41.1% (inactive)
O=C1C=C2C(=CCOC2O)O1 (stereo not given)	35.1% (inactive)
COc1ccc([As]=[As]c2ccc(OC)c(NCS(=O)(=O)O)c2)cc1NCS(=O)(=O)O (stereo not given)	12.4% (inactive)
CN1C(=O)N[C@H]2[C@@H]3NC(=O)c4ccc(Br)n4[C@@H]3C[C@]21O	-14.1% (active)
ClCCN(CCCl)Cc1ccc(Nc2ccnc3cc(Cl)ccc23)cc1	18.8% (inactive)

Structure (SMILES)	growth
CCOC(=O)[C@@H](C)C[C@H](Cc1ccccc1)NC(=O)c1csc([C@@H](C[C@H](C(C)C)N(C)C(=O)[C@@H](NC(=O)[C@H]2CCCCN2C)C(C)(C)CC)OC(C)=O)n1	9.13% (active)
O=[N+]([O-])CC(O)C(Cl)(Cl)Cl (stereo not given)	106% (inactive)
COc1ccc(Nc2ccc([N+](=O)[O-])cc2[N+](=O)[O-])cc1CN(CCCl)CCCl	21.4% (inactive)
O=C(CC1(O)C(=O)N(Cc2ccccc2)c2ccccc21)c1ccc(C(=O)NCC2CCC3(CC2)OOC2(CCCCC2)OO3)cc1 (stereo not given)	-60.9% (active)
COC(=O)[C@@H](C)C[C@H](Cc1ccccc1)NC(=O)c1csc([C@@H](C[C@H](C(C)C)N(C)C(=O)C2(NC(=O)[C@H]3CCCCN3C)CC2)OC(C)=O)n1	31.3% (inactive)
COC(=O)[C@H](C[C@H](Cc1ccccc1)NC(=O)c1csc([C@@H](C[C@H](C(C)C)N(C)C(=O)[C@@H](NC(=O)[C@H]2CCCCN2C)C(C)C)OC(C)=O)n1)NC(=O)OCc1ccccc1	9.35% [8.5 µM] (active)
CC12CCC3C(C=CC4=C(N)C(=O)CCC43C)C1CCC2=O (stereo not given)	88.5% (inactive)
[Cl][Hg][c]1cc[c]([Hg][Cl])o1	34.9% (inactive)
CCCCCCCCCCCCNC(c1ccccc1)C(O)c1ccccc1 (stereo not given)	68.5% (inactive)
CCOP(=O)(Nc1ccc2c(c1)/C(=N/NC(N)=S)c1ccccc1-2)OCC	81.9% (inactive)
NC(CCl)CCl	101% (inactive)
COc1cc(/C=C/[N+](=O)[O-])cc(OC)c1	44.7% (inactive)
COc1cc(/C=C\c2cc(OC)c(OC)c(OC)c2)cc(NS(=O)(=O)c2cccc(Cl)c2)c1OC	27.7% (inactive)
CC(=O)Nc1nc2c(s1)CC[C@@]1(C)C2=CC[C@H]2[C@@H]3CC[C@H](O)[C@@]3(C)CC[C@@H]21	74% (inactive)
C=C1C[C@](OC)([C@H](O)C(=O)N[C@@H](OC)[C@@H]2C[C@@H](O)C(C)(C)[C@@H](C[C@@H](COC)OC)O2)O[C@H](C)[C@@H]1C	-29.9% (active)
CNC(=O)Oc1ccc2c(c1)OCO2	99.7% (inactive)
CC(C)[C@@H]1NC(=O)[C@]2(C)CSC(=N2)c2csc(n2)CNC(=O)C[C@@H](/C=C/CCS)OC1=O	31.7% (inactive)
CC(=O)O[C@H]1C(=O)[C@@]2(C)[C@H]([C@H](OC(=O)c3ccccc3)[C@]3(O)C[C@H](OC(=O)[C@H](OC(=O)OC[C@H]4COC(C)(C)O4)[C@@H](NC(=O)c4ccccc4)c4ccccc4)C(C)=C1C3(C)C)[C@]1(OC(C)=O)CO[C@@H]1C[C@@H]2O	22.5% (inactive)
CCNc1nc(Cl)nc(NCC)n1	102% (inactive)
CC(C)OC(=O)[C@H](C)NP(=O)(Oc1ccccc1)C1CCCN(O)C1=O (stereo not given in full)	99.2% (inactive)
